This note sets out measurements from PubChem BioAssay AID2315 (National Center for Advancing Translational Sciences (NCATS), 2010).

Out of some 290,000 compounds screened, about 27,000 (9.3%) were called active. The entries come from a sample that favours actives as a whole. Unmarked numbers belong to inactive results. Cut-off read from the data, not from the text of the source: active = inhibition mostly above about 28% (no sharp cut-off); inactive = mostly below about 43%.

The assay is described as follows: A qHTS for Small Molecule Inhibitors of Shiga Toxin. Note: 0% is about no effect. To be noted: Vero cells, Shiga toxin protein synthesis inhibition reporter; at 38.7 µM, active compounds read high.
In the case of `COCC(C)n1c(C)cc(C(=O)COc2ccc(C)nc2[N+](=O)[O-])c1C` (stereo not drawn), the inhibition was 27%.
`Cc1cc(C(=O)N/N=C/c2ccc(N3CCOCC3)cc2)c(C)o1`: the inhibition is 46.9%.
For the compound `Nc1c(-c2cccc(Cl)c2)cnn1-c1cccc([N+](=O)[O-])c1`, the inhibition was 48.6% (active).
With `Cc1cccc(OCC(=O)NCCCNC(=O)c2ccccn2)c1`, the inhibition was -11.4%.
Turning to `Cc1ccc(NC(=S)NC2CCCC2)cc1`, the inhibition is 85% (active).
On to `Cc1noc(C)c1COc1ccc2ccc(=O)oc2c1`, for which the inhibition was -4.36%.
On to `O=C(Nc1cccc(O)c1)c1ccc(C(=O)c2ccccc2)o1`, for which the inhibition was 88% (active).
For `Cc1noc(C)c1-c1ccc2ncnc(NCc3ccc(F)c(F)c3)c2c1`, the inhibition is 10.1%.
As for `Nc1scc(-c2ccncc2)c1Cl`, the inhibition was 64.7% (active).
Consider `CCCSc1nc2[nH]ncc2c(=O)[nH]1`, for which the inhibition was -9.31%.
For `CSc1ccc(/C=N/NC(=O)c2cccc(Cl)c2)cc1`, the inhibition is 4.92% (active).
In the case of `O=C(Nc1ccc(CN2CCOCC2)cc1)c1cc(Cl)ccc1Cl`, the inhibition was -2.33%.
`CC(C)(C)OC(=O)NCCCCCC(=O)N/N=C/c1coc2ccccc2c1=O`: the inhibition was 69.6% (active).
Next, `Nc1ccc(-c2sc(N)nc2-c2ccccc2)cc1`: -12.4%; `Nc1ccc(Nc2ccccc2)cc1`: -17%; `COCc1cc(=O)n2[nH]c(C)c(-c3ccccc3)c2n1`: 8.24%.
In the case of `Cc1ccc(Cn2c(C)c3cnn(CC(=O)NCc4ccccn4)c(=O)c3c2C)cc1`, the inhibition is -6.49%.
Consider `COc1cccc(Nc2ncccc2C(=O)O)c1`, for which the inhibition is 96.7% (active).
Consider `Oc1ccc(N=Cc2c(O)ccc3ccccc23)cc1`, for which the inhibition is 18.7%.
Next, `COc1ccc(C(C(O)C(=O)c2c[nH]c3ccccc23)N2CCN(c3ccccc3)CC2)cc1` (stereo not drawn): -5.67%; `COc1cc(/C=C(\C#N)c2nc3c(s2)CC(C)CC3)ccc1O` (stereo not drawn): 62.8% (active).
In the case of `C=CCc1c(C)nc2cc(-c3ccccc3)[nH]n2c1=O`, the inhibition was 45.5% (active).
Next, `O=C(Nc1ccc(Cl)cc1)Nc1ccc(C(=O)N2CCOCC2)cc1`: 32.1%; `CCCCc1nc2ccccc2c(=O)n1NC(=O)c1c(O)c2cccc3c2n(c1=O)CC3`: 28.4%.
`CC1CCN(C(=O)C2CCN(S(=O)(=O)N3CCC4(CC3)OCCO4)CC2)CC1`: the inhibition was -15.9%.
As for `O=C(NNC(=O)c1ccco1)Nc1ccccc1`, the inhibition was 8.84%.
Take `N/C(=N\OC(=O)/C=C/c1ccccc1)c1ccc(Br)cc1`: the inhibition was 6.16%.
In the case of `COCc1c(C(=O)N/N=C\c2cccnc2)nnn1-c1nonc1N` it was -0.307%; in that of `CCc1nnc(NC(=O)c2nc3nccc(C)n3n2)s1`, 2.51%; in that of `CCOC(=O)C1(Cc2ccccc2C)CCCN(C(=O)CCc2c(C)noc2C)C1` (stereo not drawn), 15.6%.
For the compound `O=C(CCCc1ccccc1)NCc1ccccc1`, the inhibition was 39.1% (active).
Turning to `N#Cc1c(Cl)nc(-c2cccnc2)nc1-c1ccccc1`, the inhibition was -3.23%.
Turning to `CCCc1nnc(SCC(=O)Nc2ccc(C(=O)OCC)cc2)o1`, the inhibition was 32.8%.
With `CCc1cc2c(=O)c(-c3ccon3)c(N)oc2cc1OC`, the inhibition was 82.2% (active).
As for `CC[C@H](C)[C@H](NC(=O)[C@@H](N)CCC(=O)O)C(=O)N[C@@H](CC(C)C)C(=O)N[C@@H](CC(=O)O)C(=O)N[C@H](C(=O)N1CCC[C@H]1C(=O)N[C@@H](CO)C(=O)N[C@H](C(=O)O)[C@@H](C)O)C(C)C`, the inhibition is -4.46%.
For the compound `O=C(O)C1CC=CCC1C(=O)NCCc1ccccc1` (stereo not drawn), the inhibition is 5.17%.
As to `CN(C)CCOC1c2ccccc2-c2ccccc21`, the inhibition was -5.07%.
Regarding `CCCCCCOC(=O)NCC(O)c1ccccc1` (stereo not drawn), the inhibition is 85.6% (active).
On to `Cc1cc(NC(=O)COc2ccc(Cl)cc2Cl)n(CCC#N)n1`, for which the inhibition is 87.8%.
As for `CC(C)(C)c1ccc(CN2C(=O)c3ccccc3S2(=O)=O)cc1`, the inhibition was 32.5%.
With `Cc1ccc(C)c(NC(=S)NNC(=O)c2csc(C)c2)c1`, the inhibition is 22.3% (active).
For `COc1cccc(C(=O)NNS(=O)(=O)c2ccc(F)cc2)c1`, the inhibition was 0.43%.
For `COc1ccc(Cl)cc1C(=O)NNC(=S)NC1CCCC1`, the inhibition was -7.04%.
On to `O=C(CCc1ccccc1F)N1CCN(c2ccccc2)CC1`, for which the inhibition is -0.211%.
On to `COC(=O)CN1C(=O)[C@H]2[C@@H](C3CC3)N3C(=O)CN(Cc4ccc(-c5ccccc5)cc4)C(=O)[C@@]3(Cc3ccccc3)[C@H]2C1=O`, for which the inhibition is 9.74%.
Consider `COCc1nnc(NC(=O)CS(=O)(=O)Cc2ccccc2)s1`, for which the inhibition is 3.05%.
In the case of `Cc1ccc(S(=O)(=O)N2CC(C)N(S(C)(=O)=O)C2)cc1` (stereo not drawn) it was -4.24%.
Take `Cc1ccc(N(Cc2ccc(C(=O)Nc3ccccc3C(=O)NCc3ccco3)cc2)S(C)(=O)=O)cc1C`: the inhibition was -16.6%.
In the case of `O=C(CSc1ccc(/C=N/NC(=O)c2cccc(F)c2)o1)Nc1ccccc1` it was 44.3% (active); in that of `COc1cc(C(=O)N2CCN(C3CCC(C)CC3)CC2)cc(OC)c1OC` (stereo not drawn), -9.82%; in that of `CC(=O)Nc1c2c(nn1-c1ccc(C)cc1C)CS(=O)C2` (stereo not drawn), -1.19%.
`Cc1nc2ccccc2c2oc(C(=O)NCC3CCCO3)cc12` (stereo not drawn): the inhibition was -16%.
Take `CCCCCN(C(=O)CCC(=O)OCC(=O)NCc1ccc(OC)cc1)c1c(N)n(CCCC)c(=O)[nH]c1=O`: the inhibition was -10.9%.
`CCOc1ccc(N2C(=O)CC(N(CCc3ccc(OC)c(OC)c3)C(=S)Nc3ccccc3)C2=O)cc1` (stereo not drawn): the inhibition was 9.09%.
Regarding `Cc1ccccc1C(=O)N1CCC(C(=O)Oc2ccc(C#N)cc2)CC1`, the inhibition is -13.3%.
On to `COc1ccc(-c2cc(C(=O)NCCCn3ccnc3)no2)cc1`, for which the inhibition is 46.8%.
In the case of `COc1ccc(-c2cn[nH]c2-c2ccc(OC)cc2)cc1`, the inhibition was -4.19%.
As for `COc1ccccc1OCC(=O)Nc1c2c(nn1-c1ccc(F)cc1)CS(=O)(=O)C2`, the inhibition was -5.46%.
For the compound `Cc1oc2c(C)c3oc(=O)c(CC(=O)N[C@@H](CC(C)C)C(=O)N[C@@H](Cc4ccccc4)C(=O)O)c(C)c3cc2c1C`, the inhibition is -6.95%.
On to `CC(=O)c1ccc(N2CCN(S(=O)(=O)c3ccc4c(c3)CC(=O)N4C)CC2)cc1`, for which the inhibition is 54.4% (active).
For `O=C(CCn1c(SCC(=O)c2ccccc2)nc2ccccc2c1=O)NCc1ccc(F)cc1`, the inhibition was -27.4%.
In the case of `CC(=O)N1C(=O)C2(Nc3ccccc3N2)c2ccccc21`, the inhibition is -7.58%.
As to `O=C(CNC(=O)OCc1ccccc1)NC1CCCCNC1=O` (stereo not drawn), the inhibition is -7.21%.
On to `O=C(O)c1ccccc1-c1ccccc1C(=O)Nc1ccccc1Br`, for which the inhibition is 10.4%.
In the case of `CCCC(=O)Nc1cccc(-c2cn3ccsc3n2)c1` it was 22.4%; in that of `COc1ccc(OC)c(S(=O)(=O)N2CCCC(C(=O)NCCc3ccccc3)C2)c1` (stereo not drawn), 9.04%; in that of `Cc1ccc(N2C(=O)CC(NCc3ccc4c(c3)OCO4)C2=O)cc1Cl` (stereo not drawn), 110% (active).
On to `CCN(C(=O)CSc1nnc(-c2ccncc2)o1)c1ccccc1`, for which the inhibition is -4.1%.
In the case of `O=C(NCCN1CCCC(O)C1)c1cc(COc2c(F)cccc2F)on1` (stereo not drawn), the inhibition is -6.84%.
Regarding `Clc1ccc(-c2nnc(SCc3nc4ccccc4s3)o2)cc1`, the inhibition was 61.6% (active).
In the case of `CC(=O)NC(CC(=O)Nc1nccs1)c1ccccc1` (stereo not drawn), the inhibition is 14.1%.
In the case of `O=C1C2C(c3ccccc3)CC=CC2C(c2ccoc2)N1Cc1ccccc1` (stereo not drawn), the inhibition is -1.21%.
`O=c1c2ccccc2nc(N/N=C/c2ccccc2)n1O`: the inhibition is 4.04%.
Next, `O=S(=O)(NCc1ccco1)c1cnc(Cl)c(Cl)c1`: -12.1%; `COc1ccc(-c2nn(-c3ccccc3)cc2/C=C2/SC(=S)N(CCCC(=O)O)C2=O)c(C)c1`: -11.2%; `COc1ccccc1-c1cnn2c(N3CCOCC3)cc(C)nc12`: 87.6% (active).
Turning to `CC(Sc1nnc(CNC(=O)c2ccccc2F)n1C)C(=O)Nc1nccs1` (stereo not drawn), the inhibition was -6.1%.
In the case of `O=Cc1ccc(OCc2cn3ccccc3n2)cc1` it was 57.2% (active).
Take `COc1ccccc1-c1nc(C#N)c(N2CCC(C(N)=O)CC2)o1`: the inhibition is -15%.
Regarding `Cc1ccc(C)c(N2CCN(S(=O)(=O)c3c(C)[nH]c(C)c3C(=O)N3CCCC3)CC2)c1`, the inhibition was 3.26%.
Consider `O=C1N=C(N2CCCC2)S/C1=C\c1cccc(Br)c1`, for which the inhibition is 34.8%.
In the case of `COc1cc2c(C(=O)N(C)c3cc(Cl)ccc3OC)cn(C)c(=O)c2cc1OC` it was -4.23%.
Take `Cc1nc2cc3c(cc2s1)OCO3`: the inhibition was 13.4%.
In the case of `COc1ccc(NC(=O)NCCN2CCN(c3ccc(C)cc3)CC2)c(Cl)c1`, the inhibition is -4.91%.
On to `CN1CCN(CCCCOc2cccc3ccccc23)CC1`, for which the inhibition is 29.7%.
`CC(C)C[C@H](NC(=O)C1CC(=O)N(c2ccc3c(c2)OCCO3)C1)C(=O)NC1CCCC1` (stereo partly drawn): the inhibition is -4.71%.
Consider `CCOC(=O)C1(Cc2cccc(OC)c2)CCCN(S(=O)(=O)c2cccnc2)C1` (stereo not drawn), for which the inhibition is -9.17%.
Next, `COC(=O)c1ccc(CNC(=O)C2CCC(=O)N(Cc3ccccn3)C2)cc1` (stereo not drawn): -9.5%.
As to `Cc1cccc(NC(=O)c2nnn(-c3cccc(C(F)(F)F)c3)c2N)c1`, the inhibition is 31.4%.
Consider `Cc1ccccc1-c1nc(C#N)c(NCc2ccco2)o1`, for which the inhibition was 71.9%.
In the case of `Nc1ncc(CN2CCCC(C(=O)Nc3ccc(-c4ccco4)cc3)C2)cn1` (stereo not drawn) it was 1.36%; in that of `O=C(O)CC(CC(=O)N1CCOCC1)c1ccccc1` (stereo not drawn), -6.69%; in that of `COc1ccccc1NC(=O)/C=C/C(=O)O`, -5.02%.
